Experimental data as given in PubChem BioAssay.
Activity calls are given as the source filed them.

Experiment: small-molecule binders of probe aLefty1, primary screen, biochemical, small-molecule microarray, 635/667 nm fluorescence (AID 1153);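 note: score merges spot fluorescence with signal-to-noise ratio from the scanned slide images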
Settings: higher = more signal

Composite z-score, 0.0004:
CC(C)NC(=O)[C@@]1(C)c2ccccc2C(=O)N(Cc2ccc(OC(F)(F)F)cc2)[C@H]1c1ccc(CO)cc1

Composite z-score, -0.103:
CCCC[C@@H](O)C1=C(COC)C[C@H]2C(=O)N(Cc3ccccc3)C(=O)[C@H]2[C@H]1CO

Composite z-score, -0.22:
CC(=O)NCCCC[C@@H]1NC(=O)[C@@H]2C[C@H](C(=O)NCCCCCN)[C@H](c3cccc(OCCO)c3)N2C1=O

Composite z-score, 0.192:
OCCCC1=CC(c2ccc(CN3CCCC3)cc2)N(Cc2cc3c(cc2Br)OCO3)CC1 (centres undefined)

Composite z-score, -0.0576:
CCCCC(CC)C(O)C1C=CC2C(=O)N(c3ccccc3)C(=O)C2N1Nc1ccccc1F (centres undefined)

Composite z-score, 0.266:
O=C(O)[C@@H]1C[C@@H]2C(=O)N3CCC[C@H]3C(=O)N2[C@@H]1c1ccc(O)cc1

Composite z-score, -0.0111:
COc1ccc([Si](C)(C)[C@@H]2[C@@H](CCO)O[C@]3(C(=O)N(Cc4ccccc4)c4ccc(N5C(=O)c6cccc7cccc5c67)cc43)[C@H]2C)cc1

Composite z-score, 0.121:
O=C(NCCN1CCOCC1)[C@@H]1c2ccccc2C(=O)N(Cc2ccccc2Cl)[C@H]1c1ccc(CO)cc1

Composite z-score, 0.0774:
CCOC(=O)C[C@H]1[C@H](OC(=O)c2cc3ccccc3oc2=O)[C@@H](NC(=O)c2ccc3ccccc3n2)c2cc(OCCCO)ccc2N1C(=O)Cc1ccc(OC)cc1

Composite z-score, 0.145:
COc1ccc(C#Cc2ccc3c(c2)[C@]2(C(=O)N3)[C@H](c3ccc(OCCO)cc3)N3[C@H](c4ccccc4)[C@H](c4ccccc4)OC(=O)[C@H]3[C@@H]2C(=O)NC[C@H](O)c2ccccc2)cc1

Composite z-score, 0.746:
COC(=O)[C@@]1(Cc2ccc(F)cc2)[C@H]2c3cc(C(=O)N4CCCC4)n(Cc4ccc(C)c(F)c4F)c3C[C@H]2CN1C(=O)c1ccccc1

Composite z-score, 0.199:
[N-]=[N+]=Nc1ccccc1C[C@]1(C(=O)O)COC(c2ccc(OCCCO)cc2)=N1

Composite z-score, 0.329:
C=C[C@H](C)[C@H](OC(=O)Nc1ccc(SC)cc1)c1ccc(OCCO)cc1

Composite z-score, -0.0501:
CC(C)[Si]1(C(C)C)OCc2cc(-c3ccc(-c4ccc(Cl)c(Cl)c4)o3)nc(-c3ccccc3)c21

Experiment: PSAC antagonists in infected red cells, primary screen, cell-based, P. falciparum Indochina, OD700, 1 h (AID 1154)
Settings: P. falciparum Indochina infected RBC osmotic lysis, higher = more signal, called active from +8 up or from −8 down

z-score, active:
CCOC(=O)C[C@H]1[C@H](OC(=O)Cc2ccc3c(c2)OCO3)[C@@H](NC(=O)c2ccc3ccccc3n2)c2cc(OCCCO)ccc2N1C(=O)c1ccccc1 8.88
[N-]=[N+]=Nc1ccccc1C[C@@]1(C(=O)NCCN2CCOCC2)N=C(c2ccc(OCCCO)cc2)O[C@@H]1c1ccccc1N=[N+]=[N-] 30.8
CC1=C2[C@@H](CCc3ccccc3)OB(O)C[C@@H]2[C@@H]2C(=O)N(Cc3ccccc3)C(=O)[C@@H]2C1 11.8
CCCCC(=C=CC[C@H](O)c1ccc(OCCO)cc1)CCO 12.9
CCOC(=O)C[C@H]1[C@H](OC(=O)c2cc3ccccc3oc2=O)[C@@H](NC(=O)CC(C)C)c2cc(OCCCO)ccc2N1C(=O)c1ccc2ccccc2n1 9.02
N#Cc1ccc(NN2C(C(O)c3ccc(Br)cc3)C=CC3C(=O)N(c4ccccc4)C(=O)C32)cc1 (centres undefined) 14.8
C=C[C@H](C)[C@H](OC(=O)Nc1ccc(SC)cc1)c1ccc(OCCO)cc1 27.6
CCOC(=O)C[C@H]1[C@H](OC(=O)c2cc3ccccc3oc2=O)[C@@H](NC(=O)c2ccc3ccccc3n2)c2cc(OCCCO)ccc2N1C(=O)Cc1ccc(OC)cc1 8.66
[N-]=[N+]=Nc1ccccc1C[C@]1(C(=O)O)COC(c2ccc(OCCCO)cc2)=N1 23.9

z-score, inactive:
COc1ccc([Si](C)(C)[C@@H]2[C@@H](CC(=O)N(CCO)Cc3ccccc3)O[C@]3(C(=O)N(Cc4cccc(N5CCCCC5=O)c4)c4ccccc43)[C@H]2C)cc1 4.33
C=C[C@@H](OC)[C@H](OC(=O)Nc1ccc(OC)cc1)c1ccc(O)c(F)c1 3.98
CCCCCC1=C2CNC(C)(C(=O)OC)C=C2C(C)C1=O (centres undefined) 0.585
O=C1NC(=O)C2C1C=CC(C(O)c1ccco1)N2Nc1ccc(Cl)cc1Cl (centres undefined) 5.52
CCC#CCN(Cc1ccccc1Br)[C@H](/C=C/C1CC1)[C@@H](O)Cc1ccccc1 -0.224
COc1ccc([Si](C)(C)[C@@H]2[C@@H](CC(=O)N3Cc4ccccc4C[C@H]3CO)O[C@]3(C(=O)N(Cc4ccc(N5C(=O)c6cccc7cccc5c67)cc4)c4ccccc43)[C@H]2C)cc1 3.62
CC1CC/C=C\[C@H]2OC34C=CCN(Cc5ccccc5)C(=O)[C@H]3N(C(CO)C(C)C)C(=O)[C@@H]4C2C(=O)O1 (some centres undefined) 1.42
COc1cccc(C)c1NC(=O)O[C@H]1[C@H](OC(=O)Nc2ccc3c(c2)OCO3)[C@@H](OC(=O)Nc2ccc3c(c2)OCO3)[C@@H](OC)O[C@@H]1CO 5.81
Cc1ccccc1C(O)C1C=CC2C(=O)NC(=O)C2N1Nc1ccccn1 (centres undefined) 0.408
CC(c1ccccc1)C(O)C1C=CC2C(=O)N(C)C(=O)C2N1Nc1ccccc1 (centres undefined) 0.627
C=CCC(OC(C)=O)[C@@H]1[C@@H](N(Cc2ccc(-c3cccc(C(F)(F)F)c3)o2)C(=O)Cc2ccc(OC)cc2)c2cc(OCCCO)ccc2N1C(=O)c1ccc(-c2ccccc2)cc1 (some centres undefined) 0.922
Cc1ccc(S[C@]2(C(=O)NC(C)C)CC(=O)N(Cc3cc(C(F)(F)F)cc(C(F)(F)F)c3)[C@@H]2c2ccc(CO)cc2)cc1 2.96
COc1ccc(CCNC(=O)[C@@]2(c3ccc([N+](=O)[O-])cc3)CC(=O)N(C3CCCCC3)[C@@H]2c2ccc(CO)cc2)cc1 0.965
C[C@@H]1NC(=O)[C@@H](Cc2ccccc2)NC(=O)[C@@]23C(=O)N[C@@H](Cc4ccccc4)C2[C@H](C)[C@@]2(C)O[C@H]2C3/C=C/C/C=C\CNC1=O (some centres undefined) 1.92
CCC1=C2CN(Cc3ccccc3)[C@@H](C(=O)Cc3ccccc3)C2C=CCC1 (some centres undefined) 0.26
OCCCC1=CC(c2ccc(CN3CCCC3)cc2)N(Cc2cc3c(cc2Br)OCO3)CC1 (centres undefined) 3.7
O=C(O)[C@@H]1C[C@@H]2C(=O)N3CCC[C@H]3C(=O)N2[C@@H]1c1ccc(O)cc1 3.69
CC(C)[Si]1(C(C)C)OCc2cc(-c3ccc(-c4ccc(Cl)c(Cl)c4)o3)nc(-c3ccccc3)c21 1.01
COc1ccc([Si](C)(C)[C@@H]2[C@@H](CCO)O[C@]3(C(=O)N(Cc4ccccc4)c4ccc(N5C(=O)c6cccc7cccc5c67)cc43)[C@H]2C)cc1 2.72
O=C(NCCN1CCOCC1)[C@@H]1c2ccccc2C(=O)N(Cc2ccccc2Cl)[C@H]1c1ccc(CO)cc1 4.63
COC(=O)[C@@]1(Cc2ccc(F)cc2)[C@H]2c3cc(C(=O)N4CCCC4)n(Cc4ccc(C)c(F)c4F)c3C[C@H]2CN1C(=O)c1ccccc1 5.03
CCCCC(CC)C(O)C1C=CC2C(=O)N(c3ccccc3)C(=O)C2N1Nc1ccccc1F (centres undefined) 0.741
CC(=O)NCCCC[C@@H]1NC(=O)[C@@H]2C[C@H](C(=O)NCCCCCN)[C@H](c3cccc(OCCO)c3)N2C1=O 2.03
COc1ccc(C#Cc2ccc3c(c2)[C@]2(C(=O)N3)[C@H](c3ccc(OCCO)cc3)N3[C@H](c4ccccc4)[C@H](c4ccccc4)OC(=O)[C@H]3[C@@H]2C(=O)NC[C@H](O)c2ccccc2)cc1 1.97
CC(C)NC(=O)[C@@]1(C)c2ccccc2C(=O)N(Cc2ccc(OC(F)(F)F)cc2)[C@H]1c1ccc(CO)cc1 2.96
CCCC[C@@H](O)C1=C(COC)C[C@H]2C(=O)N(Cc3ccccc3)C(=O)[C@H]2[C@H]1CO 1.83
